A short description of assay [1]: compound effects on lung adenocarcinoma cell viability – A549, calcein-AM fluorescence, 48 h, basal, profiling panel (AID 1162). Note: test concentration not given here. As to conditions: higher = more signal.
The nature of assay [2]: compound effects on differentiated 3T3-L1 adipocyte viability – cell-based, 3T3-L1 adipocytes, calcein-AM fluorescence, 48 h, basal, profiling panel (AID 1163). Note: test concentration not given here. As to conditions: 3T3-L1 adipocytes viability, higher = more signal.
The nature of assay [3]: compound effects on hepatocellular carcinoma cell viability – HepG2, calcein-AM fluorescence, 48 h, basal, profiling panel (AID 1164). Note: test concentration not given here. The settings on record: higher = more signal.
Assay [4] can be described thus: compound effects on multiple myeloma cell viability – MM1S, calcein-AM fluorescence, 48 h, basal, profiling panel (AID 1165).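 Note: viability of MM1S multiple myeloma cells under basal unstimulated conditions; test concentration not given here.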 The settings on record: higher = more signal.
The nature of assay [5]: calcein-AM signal in unstimulated myeloma cells – cell-based, calcein-AM fluorescence, 48 h, PK04 Diversity Set, profiling panel (AID 1166).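 Note: cells grown under basal conditions without added stimulus; test concentration not given here.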 The settings on record: RPMI8226 myeloma viability, higher = more signal.
A short description of assay [6]: JC-1 mitochondrial signal, unstimulated HepG2 cells – cell-based, JC-1 fluorescence, 24 h, 100 nL compound, profiling panel (AID 1167). Note: test concentration not given here. The settings on record: HepG2 mitochondrial potential, higher = more signal.
The nature of assay [7]: JC-1 mitochondrial signal, unstimulated adipocytes – cell-based, JC-1 fluorescence, 3T3-L1 adipocytes, 24 h, 100 nL compound, profiling panel (AID 1168). Note: test concentration not given here. As to conditions: JC-1 mitochondrial fluorescence, higher = more signal, called active from +8 up or from −8 down.
Assay [8] can be described thus: JC-1 mitochondrial signal, unstimulated myeloma cells – cell-based, JC-1 fluorescence, RPMI8226, 24 h, 100 nL compound, profiling panel (AID 1169). Note: test concentration not given here. As to conditions: JC-1 mitochondrial potential fluorescence, higher = more signal.
Assay [9] in a line: JC-1 mitochondrial signal, unstimulated MM1S myeloma – cell-based, JC-1 fluorescence, 24 h, 100 nL compound, profiling panel (AID 1170). Note: test concentration not given here. As to conditions: MM1S mitochondrial potential, higher = more signal.
Assay [10] is described as follows: resazurin metabolic signal in A549 cells – cell-based, resazurin fluorescence, 24 h, PK04 Diversity Set, profiling panel (AID 1171). Note: test concentration not given here. As to conditions: A549 viability, higher = more signal, called active from +8 up or from −8 down. On the technique in general: Resazurin is reduced to fluorescent resorufin, in cell work by metabolically active cells.
Assay [11] is described as follows: resazurin metabolic signal in HepG2 cells – cell-based, resazurin fluorescence, 24 h, PK04 Diversity Set, profiling panel (AID 1172). Note: test concentration not given here. As to conditions: HepG2 viability, higher = more signal.
Assay [12] in a line: budding yeast growth changes without added modifier – OD600, strain BY4716, 24 h, basal condition, primary screen (AID 1173). The settings on record: S. cerevisiae BY4716 growth, OD600, 24 h; higher = more signal, called active from +8 up or from −8 down.
Assay [13] is described as follows: viability profiling in MM1S myeloma cells – cell-based, resazurin fluorescence, basal, 24 h, PK04 Diversity Set, profiling panel (AID 1174). Note: test concentration not given here. The settings on record: higher = more signal, called active from +8 up or from −8 down.
The target of assay [14] is Dihydroorotate dehydrogenase (quinone), mitochondrial (Plasmodium falciparum (isolate 3D7)) (UniProt Q08210). In words: inhibition of P. falciparum DHODH – biochemical, C-terminal His tag, absorbance 600 nm, primary screen (AID 1175).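 Note: recombinant parasite enzyme with a five histidine tag at its C terminus; test concentration not given here.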 As to conditions: PfDHODH enzyme, DCIP absorbance 600 nm; higher = more signal, called active from +8 up or from −8 down.
Assay [15] is described as follows: inhibition of PAO1 biofilm formation – strain PAO1, LB-PBS medium, absorbance 600 nm, primary screen (AID 1176). Note: test concentration not given here. The settings on record: P. aeruginosa PAO1 growth/biofilm, A600, 12 h; higher = more signal.
Assay [16] is described as follows: growth modulation of vineyard yeast isolate – strain RM11-1a, OD600, basal, 24 h, primary screen (AID 1177).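 Note: cultures grown under basal conditions with no added stressor; test concentration not given here.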 As to conditions: S. cerevisiae RM11-1a growth, OD600, 24 h; higher = more signal, called active from +8 up or from −8 down.
Assay [17] can be described thus: growth of efflux-deficient E. coli DRC39 – strain DRC39, OD650, 24 h, E. coli filamentation inducers, primary screen (AID 1178).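 Note: growth measured as culture turbidity by optical density at 650 nm; test concentration not given here.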 The settings on record: E. coli DRC39 acrAB, higher = more signal, called active from +8 up or from −8 down.
Assay [18] is described as follows: growth of efflux-deficient E. coli DRC39 – strain DRC39, OD650, 48 h, E. coli filamentation inducers, primary screen (AID 1179).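 Note: screen aims at cell division blockers that make cells filament.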 The settings on record: E. coli DRC39 delta-acrAB growth, higher = more signal, called active from +8 up or from −8 down.
A short description of assay [19]: viability profiling in RPMI8226 myeloma cells – cell-based, resazurin fluorescence, basal, 24 h, PK04 Diversity Set, profiling panel (AID 1180).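 Note: RPMI8826 multiple myeloma cell line at 5000 cells per well; test concentration not given here.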 The settings on record: higher = more signal.
For assay [20], the target named is E3 ubiquitin-protein ligase XIAP (Homo sapiens) (UniProt P98170). In words: small molecules binding XIAP protein – biophysical, small-molecule microarray, fluorescence 635 nm, primary screen (AID 1181).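 Note: score merges 667 nm emission and signal to noise over triplicate slides.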 As to conditions: higher = more signal.

Activity calls are given as the source filed them. Unless noted, the rule behind the calls is not given here.

Dihydroorotate dehydrogenase (quinone), mitochondrial (Plasmodium falciparum (isolate 3D7)), sequence (Q08210 whole entry, looked up): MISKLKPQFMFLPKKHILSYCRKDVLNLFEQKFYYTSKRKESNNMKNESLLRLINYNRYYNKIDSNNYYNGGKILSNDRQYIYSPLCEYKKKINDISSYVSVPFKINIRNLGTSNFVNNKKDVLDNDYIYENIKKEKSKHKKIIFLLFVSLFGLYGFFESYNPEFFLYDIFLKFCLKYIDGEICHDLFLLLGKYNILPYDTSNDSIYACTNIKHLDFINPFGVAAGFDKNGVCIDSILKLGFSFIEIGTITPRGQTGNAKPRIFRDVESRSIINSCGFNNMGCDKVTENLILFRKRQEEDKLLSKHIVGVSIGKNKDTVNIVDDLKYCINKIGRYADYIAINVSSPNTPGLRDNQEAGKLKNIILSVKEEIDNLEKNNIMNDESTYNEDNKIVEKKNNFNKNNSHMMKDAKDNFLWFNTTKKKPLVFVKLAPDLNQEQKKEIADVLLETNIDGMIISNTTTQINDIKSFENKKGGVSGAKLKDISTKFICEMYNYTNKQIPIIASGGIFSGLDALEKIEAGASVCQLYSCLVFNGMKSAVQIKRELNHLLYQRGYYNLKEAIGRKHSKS
E3 ubiquitin-protein ligase XIAP (Homo sapiens), sequence (P98170 whole entry, looked up): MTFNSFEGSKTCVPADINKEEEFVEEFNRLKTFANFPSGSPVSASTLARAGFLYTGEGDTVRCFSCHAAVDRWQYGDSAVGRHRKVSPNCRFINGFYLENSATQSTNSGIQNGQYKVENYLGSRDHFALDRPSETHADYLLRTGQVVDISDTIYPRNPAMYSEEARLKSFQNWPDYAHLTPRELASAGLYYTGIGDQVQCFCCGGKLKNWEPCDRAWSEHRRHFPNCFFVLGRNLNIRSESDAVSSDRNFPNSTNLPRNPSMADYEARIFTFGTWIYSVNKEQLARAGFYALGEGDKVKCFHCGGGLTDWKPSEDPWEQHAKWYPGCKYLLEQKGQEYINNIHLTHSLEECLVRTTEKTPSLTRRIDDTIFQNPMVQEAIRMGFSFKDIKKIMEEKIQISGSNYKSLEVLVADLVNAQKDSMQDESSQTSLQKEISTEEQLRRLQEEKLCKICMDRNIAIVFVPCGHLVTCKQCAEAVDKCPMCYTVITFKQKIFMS

Turning to `O=c1cccc(CCc2ccccc2)o1`, the z-score in assay [1] is -0.0082; in [2], -0.519; in assay [3], 0.926; in assay [4] it was -0.441; in assay [5], -0.709; in assay [6] it was -0.903. In addition, the z-score in [7] is -0.352 (inactive); in assay [8] it was -0.976; in [9], 0.226; in [10] it was -0.574 (inactive); in [11], -0.523; in assay [12] it was -3.45 (inactive). For the same molecule, the z-score was -0.0074 (inactive) in assay [13]; -0.156 (inactive) in assay [15]; -0.259 (inactive) in assay [16]; -0.74 (inactive) in assay [17]; -0.608 (inactive) in assay [18]; -0.753 in [19]. For the same molecule, the composite z-score in assay [14] was -1.19 (inactive); in [20] it was 0.273.

Take `COc1ccc(NN2C(C(O)c3ccc(OC)c(OCc4ccccc4)c3)C=CC3C(=O)N(C4CCCCC4)C(=O)C32)cc1` (stereo not given): the z-score was 0.412 in assay [1]; -0.714 in assay [2]; 0.337 in assay [3]; -0.257 in [4]; 0.0417 in [5]; 0.348 in assay [6]. Moreover, the z-score in assay [7] was 0.353 (inactive); in assay [8] it was 0.0161; in assay [9], -1.33; in assay [10], 0.817 (inactive); in [11], 1.03; in assay [12], -1.76 (inactive). Further, the z-score was 0.0269 (inactive) in [13]; 0.946 (inactive) in assay [15]; -0.221 (inactive) in assay [16]; -0.101 (inactive) in assay [17]; 1.19 (inactive) in assay [18]; 0.0424 in assay [19]. The composite z-score in [14] was -0.0522 (inactive); in assay [20], -0.141.

`Cc1cc(C)c(C(O)C2C=CC3C(=O)N(C)C(=O)C3N2Nc2ccccc2)c(C)c1` (stereo not given): the z-score in assay [1] was -1.02; in assay [2], -0.904; in [3] it was -0.798; in assay [4] it was -0.305; in assay [5], -0.681; in assay [6], -1.73. Besides, the z-score was -1 (inactive) in assay [7]; -0.207 in assay [8]; 0.434 in assay [9]; -0.551 (inactive) in [10]; -1.03 in assay [11]; -0.0657 (inactive) in [12]. Moreover, the z-score in [13] was -1.1 (inactive); in assay [15] it was 0.944 (inactive); in assay [16], -0.362 (inactive); in assay [17], -0.709 (inactive); in assay [18] it was -0.456 (inactive); in [19], -1.46. The values for the composite z-score in assay [14] and in [20] were 0.0016 (inactive) and 0.372, respectively.

As for `O=C1O[C@H](c2ccccc2)[C@H](c2ccccc2)N2[C@H]1[C@@H](C(=O)NC[C@H](O)c1ccccc1)[C@]1(C(=O)Nc3ccc(C#CCCO)cc31)[C@H]2c1ccc(O)cc1`, the z-score in assay [1] is 0.102; in [2] it was 1.09; in assay [3] it was -0.975; in [4], 0.245; in assay [5], -0.155; in [6], -0.72. Besides, the z-score in assay [7] is 0.0782 (inactive); in [8], 0.626; in [9], 0.000313; in [10], 0.024 (inactive); in assay [11], -0.0297; in [12], 0.047 (inactive). The z-score is -0.0226 (inactive) in assay [13]; 0.432 (inactive) in assay [15]; 0.117 (inactive) in assay [16]; -0.568 (inactive) in assay [17]; -0.982 (inactive) in [18]; -0.186 in assay [19]. Besides, the results for the composite z-score in assay [14] and in assay [20] were -1.4 (inactive) and 0.133, respectively.

As to `C=C[C@H](C)[C@@H](O)c1ccc(O)c2ccccc12`, the z-score was -0.573 in assay [1]; -0.69 in assay [2]; -0.218 in [3]; -2.57 in assay [4]; -1.55 in [5]; -1.98 in assay [6]. The z-score is -0.641 (inactive) in assay [7]; -0.94 in assay [8]; -1.29 in [9]; -0.292 (inactive) in assay [10]; 0.146 in assay [11]; -12.2 (active) in [12]. The z-score is -1 (inactive) in [13]; 1.03 (inactive) in assay [15]; 0.248 (inactive) in assay [16]; 0.537 (inactive) in assay [17]; 0.445 (inactive) in assay [18]; -0.791 in assay [19]. For the same molecule, the figures for the composite z-score in assay [14] and in assay [20] were -0.177 (inactive) and -0.0622, respectively.

As for `COCCOC(=O)N1C(=O)[C@@]2(c3ccccc31)[C@H](c1ccc(O)cc1)N1[C@H](c3ccccc3)[C@H](c3ccccc3)OC(=O)[C@H]1[C@@H]2C(=O)N1CCc2cc(OC)c(OC)cc2C1`, the z-score was 0.823 in assay [1]; 0.748 in [2]; 2.31 in assay [3]; 0.448 in assay [4]; -0.368 in assay [5]; 0.893 in assay [6]. In addition, the z-score is 2.9 (inactive) in assay [7]; 0.228 in assay [8]; 0.296 in [9]; -0.275 (inactive) in [10]; 0.129 in assay [11]; 0.0332 (inactive) in [12]. Also, the z-score is 0.612 (inactive) in assay [13]; 0.759 (inactive) in [15]; -0.33 (inactive) in assay [16]; 0.919 (inactive) in [17]; 1.3 (inactive) in [18]; 0.471 in [19]. For the same molecule, the composite z-score in assay [14] was -0.888 (inactive); in assay [20], -0.0841.

In the case of `[N-]=[N+]=NCc1ccccc1C[C@]1(C(=O)NCC(O)CO)N=C(c2ccc(OCCCO)cc2)O[C@H]1c1ccccc1N=[N+]=[N-]` (stereo not given in full), the z-score in assay [1] is -0.13; in assay [2] it was 1.27; in assay [3] it was -0.35; in assay [4] it was -1.09; in [5] it was -1.11; in [6], 0.0849. Besides, the z-score in assay [7] is 1.19 (inactive); in assay [8] it was -0.893; in assay [9] it was -0.384; in [10] it was 0.0953 (inactive); in assay [11] it was 0.207; in [12] it was 0.664 (inactive). Moreover, the z-score was -0.403 (inactive) in [13]; 0.208 (inactive) in assay [15]; 2.8 (inactive) in assay [16]; 1.22 (inactive) in [17]; 0.0128 (inactive) in assay [18]; -0.986 in [19]. The values for the composite z-score in assay [14] and in assay [20] were 1.83 (inactive) and -0.0057, respectively.

For `C=CCOC(=O)[C@H]1[C@@H]2C(=O)O[C@@H](c3ccccc3)[C@@H](c3ccccc3)N2[C@@H](c2ccc(OCCOC(=O)[C@@H]3C[C@@H]4C(=O)NCC(=O)N4[C@@H]3c3ccc(O)cc3)cc2)[C@]12C(=O)Nc1ccccc12`, the z-score in [1] is 0.422; in [2], 0.905; in assay [3], 1.49; in [4], -0.459; in assay [5], 0.776; in assay [6] it was -1.35. Besides, the z-score was -0.577 (inactive) in assay [7]; -0.831 in assay [8]; -1.12 in assay [9]; 0.677 (inactive) in [10]; 0.558 in assay [11]; -0.0301 (inactive) in assay [12]. The z-score was 1.56 (inactive) in [13]; 2.05 (inactive) in assay [15]; -1.38 (inactive) in [16]; 0.971 (inactive) in assay [17]; 1.61 (inactive) in [18]; 0.765 in assay [19]. For the same molecule, the figures for the composite z-score in [14] and in assay [20] were -0.803 (inactive) and -0.121, respectively.

In the case of `Cc1ccc(S[C@]2(C(=O)NC3CC3)CC(=O)N(C3CCCCC3)[C@@H]2c2ccc(CO)cc2I)cc1`, the z-score in assay [1] was 1.07; in assay [2], -0.07; in assay [3] it was 1.12; in assay [4] it was -2.5; in assay [5], -1.7; in assay [6] it was 1.62. Also, the z-score in assay [7] was 0.124 (inactive); in assay [8], -0.558; in [9] it was -1.2; in assay [10], -0.0731 (inactive); in assay [11] it was 0.57; in assay [12], -0.134 (inactive). Moreover, the z-score in assay [13] was -0.232 (inactive); in assay [15] it was 0.475 (inactive); in assay [16], 0.537 (inactive); in assay [17], 0.738 (inactive); in assay [18], 0.377 (inactive); in assay [19], -1.54. Moreover, the composite z-score is 1.44 (inactive) in assay [14] and -0.13 in assay [20].
